Assay outcomes (PubChem BioAssay)
KCNQ2 enhance: potentiators of rat KCNQ2 potassium channel. AID 2239, 2010. Potassium voltage-gated channel subfamily KQT member 2 (Rattus norvegicus), O88943. B-score at 10 µM. CHO-K1 KCNQ2, FluxOR thallium flux fluorescence; stronger effect = higher value. actives 0.54% (n = 310,000);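 active = fluorescence ratio B-score at least 3 SD of library B-scores, with initial fluorescence B-score within 3 of them, cut at about 5.3 in these data; same plate scores as AID 2156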;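 also: B-score of peak minus minimum over baseline fluorescence ratio after K+ and Tl+ stimulus; positive B-score means potentiation of KCNQ2 with more thallium influx and brighter signal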
Target sequence (O88943 whole entry, looked up): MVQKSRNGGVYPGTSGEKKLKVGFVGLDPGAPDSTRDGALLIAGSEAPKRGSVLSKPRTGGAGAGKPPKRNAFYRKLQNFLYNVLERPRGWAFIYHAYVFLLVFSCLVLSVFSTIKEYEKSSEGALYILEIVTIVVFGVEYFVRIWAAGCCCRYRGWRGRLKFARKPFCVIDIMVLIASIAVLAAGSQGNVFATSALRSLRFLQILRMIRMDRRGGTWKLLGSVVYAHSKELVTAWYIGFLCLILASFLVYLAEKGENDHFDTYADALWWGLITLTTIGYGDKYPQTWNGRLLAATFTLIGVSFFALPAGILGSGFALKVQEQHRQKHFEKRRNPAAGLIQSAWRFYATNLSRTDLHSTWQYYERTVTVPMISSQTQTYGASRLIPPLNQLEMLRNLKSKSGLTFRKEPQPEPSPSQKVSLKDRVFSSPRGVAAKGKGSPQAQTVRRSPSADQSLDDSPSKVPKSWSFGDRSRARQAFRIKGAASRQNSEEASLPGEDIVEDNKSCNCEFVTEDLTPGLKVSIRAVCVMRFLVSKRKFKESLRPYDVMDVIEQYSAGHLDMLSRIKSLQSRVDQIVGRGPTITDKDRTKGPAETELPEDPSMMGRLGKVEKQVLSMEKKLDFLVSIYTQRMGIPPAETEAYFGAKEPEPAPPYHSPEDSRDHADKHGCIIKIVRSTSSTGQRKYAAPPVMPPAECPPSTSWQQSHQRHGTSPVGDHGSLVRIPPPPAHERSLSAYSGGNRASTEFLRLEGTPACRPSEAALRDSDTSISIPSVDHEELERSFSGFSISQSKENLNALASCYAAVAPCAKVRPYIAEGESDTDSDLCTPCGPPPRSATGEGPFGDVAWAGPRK
KCNQ2 block: rat KCNQ2 potassium channel inhibitors, primary screen, cell-based, CHO-K1, FluxOR thallium flux, B-score | actives 1.1% (n = 310,000) | B-score at 10 µM | 20 min; stronger effect = lower value | Potassium voltage-gated channel subfamily KQT member 2 (Rattus norvegicus), O88943 | AID 2156, 2009;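 active = fluorescence ratio B-score at most minus 3 library SDs, with starting brightness B-score within 2 library SDs, cut at about -5.5 in these data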
Large screens that a line does not name were inactive. Compounds with a hit are over-represented: about 1.6% of the library has one in this group of screens.

CC(C)CC(OC(=O)c1ccc(Cl)nc1)C(=O)NC1CCCC1 (centres undefined)	none
CCc1nnc(NC(=O)C(c2ccccc2)c2ccccc2)s1	none
Cc1cccc(-c2nc(CS(=O)CC(=O)N3CCc4ccccc4C3)c(C)o2)c1 (centres undefined)	KCNQ2 block -7.8
COc1ccc(CC(=O)Nc2cccc(/C(C)=N/NC(=O)c3cccc([N+](=O)[O-])c3)c2)cc1	KCNQ2 block -6
CCN(CC)CCNC(=O)C(=O)Nc1ccc2c(c1)N(S(=O)(=O)c1cccs1)CCC2	none
Nc1c2c(nc3sc4c(c13)CCCCC4)CCCCC2	none (no result: KCNQ2 enhance)
CCn1c(SCc2cccc(C)c2)nnc1-c1ccc(C)cc1	KCNQ2 block -5.98
Cc1cccc(OCC(=O)NCCCNC(=O)c2ccco2)c1	none
C/C(CC(=O)Nc1cc(C)ccn1)=N\NC(=O)C(=O)Nc1cccc(C)c1	KCNQ2 enhance 5.4
O=C(CC(C(=O)O)c1ccc(Cl)cc1)c1ccccc1 (centres undefined)	none (no result: KCNQ2 enhance)
Cc1cc(=O)oc(C)c1C(=O)OCC(=O)c1ccc(Cl)cc1	none (no result: KCNQ2 enhance)
O=C(c1ccc(Cl)cc1)c1oc2ccccc2c1CS(=O)c1ccccc1 (centres undefined)	KCNQ2 block -5.68
CC(C)Cn1c2c(c(O)c(C(=O)Nn3c(Cc4ccccc4)nc4ccccc4c3=O)c1=O)CCCC2	KCNQ2 block -6.26
O=C(Nc1ccc(Oc2ccc(NC(=O)c3ccco3)c(NC(=O)c3ccco3)c2)cc1)c1ccco1	none
COc1ccc(OC2CCN(S(=O)(=O)c3cccc(F)c3)CC2)cc1	none (no result: KCNQ2 enhance)
CCCCC1CN2CCc3c([nH]c4ccccc34)C2(C)C1 (centres undefined)	none
CC1CCN(c2ccc3c(c2)S(=O)(=O)c2ccccc2C3=O)CC1	none (no result: KCNQ2 enhance)
COc1cccc(NC(=O)N(C2CCCCC2)C(C)c2cccs2)c1 (centres undefined)	KCNQ2 block -5.66
COc1ccc(NC(=O)/C(=C\c2cc(OC)c(OC)cc2[N+](=O)[O-])NC(=O)c2ccccc2)cc1	KCNQ2 block -7.16
COc1ccc(C(=O)NNC(=O)C(=O)NC2CCCCC2)cc1	none
COC(=O)c1cccc(NC(=S)Nc2ccccc2Cl)c1	none
CCCn1c(C)cc(C(=O)CSc2nc3ccccc3c(=O)n2Cc2ccco2)c1C	KCNQ2 block -6
O=C(Nc1ccc(S(=O)(=O)N2CCCCC2)cc1)C1CC(=O)N(c2ccc(Cl)cc2)C1 (centres undefined)	none (no result: KCNQ2 enhance)
CN(C)c1nc(N/N=C/c2c[nH]c3ccccc23)nc(N2CCOCC2)n1	none
CCOC(=O)c1cc(C(C)(C)C)oc1CNC(=O)c1c(C)oc2c1CCCC2	KCNQ2 block -6.1
CCCCc1ccc(-c2ccc(C)cc2O)nc1	none
NC(=O)c1cccc(C(N)=O)n1	none
COc1ccc2ccc3c(c2c1)N=CC1(O3)N(C)c2ccccc2C1(C)C (centres undefined)	KCNQ2 block -8.22
Cc1ccc(-n2nnc(-c3ccnc4ccccc34)n2)cc1	none
Clc1ccc(CSc2nnnn2-c2ccc3c(c2)OCO3)c(Cl)c1	none (no result: KCNQ2 enhance)
CC(=O)N1CCN(c2nc(CC(C)C)c3c(c2C#N)CCC3)CC1	none (no result: KCNQ2 enhance)
COc1ccc(/C=N/Nc2nc(N3CCCC3)nc(N3CCCC3)n2)cc1O	KCNQ2 block -6.32
OCc1ccccc1SSc1ccccc1CO	none (no result: KCNQ2 enhance)
C=CCSC1=C(C#N)C(c2ccccc2)CC(=O)N1 (centres undefined)	none
CN(/N=C/c1cc(Br)cc(Br)c1O)c1ccccc1	none (no result: KCNQ2 enhance)
N#Cc1c(C(F)(F)F)cc(-c2ccc(Cl)c(Cl)c2)nc1SCCN1CCOCC1	none
COc1ccc([N+](=O)[O-])cc1NC(=O)C(C)OC(=O)Cn1[nH]c(=O)c2ccccc2c1=O (centres undefined)	none
Cc1ccc(NC(=O)C2Cc3ccccc3CN2C(=O)c2ccccc2)cc1Cl (centres undefined)	KCNQ2 block -6.1
Cc1cccc(-n2ccc(=O)c(C(=O)Nc3ccc(S(=O)(=O)Nc4onc(C)c4C)cc3)n2)c1	none
COc1ccc(S(=O)(=O)Nc2cc(S(=O)(=O)c3ccccc3)c(O)cc2C)cc1	none
N#Cc1ccc(COC(=O)c2ccc(N3CCCC3)c([N+](=O)[O-])c2)cc1	KCNQ2 block -6.81
CC(=O)N(CCC(Cc1ccccc1)c1ccc2c(c1)OCO2)Cc1ccc(Cl)cc1 (centres undefined)	KCNQ2 block -10
CCc1ccc(NC(=O)CSc2nc3nc(C)cc(C)n3n2)cc1	none (no result: KCNQ2 enhance)
CCN(CC)S(=O)(=O)c1cc(C(=O)NC2CCCCC2)ccc1C	none (no result: KCNQ2 enhance)
O=S(=O)(c1ccc2oc(=S)[nH]c2c1)N1CCCCC1	none (no result: KCNQ2 enhance)
CC1CCN(CCCNC(=O)c2ccc3c(=O)n(Cc4ccc(Cl)cc4)c(=S)[nH]c3c2)CC1	KCNQ2 block -5.9
C=CCOc1ccccc1CN1CCC(n2nccc2NC(=O)c2ccccc2)CC1	none
CN(CC(=O)Nc1ccc(Cl)cc1)C(=O)c1cc(-c2cccs2)nn1-c1ccccc1	KCNQ2 block -7.63
CCN1/C(=C/C=C/C=C/c2sc3ccccc3[n+]2CC)Sc2ccccc21	KCNQ2 block -21
CCSc1nc2ccccc2c(=O)n1C1CCOC(C)(C)C1 (centres undefined)	none (no result: KCNQ2 enhance)
CCOC(=O)c1ncn2c1C(=O)OC2(C)C	none
NC(=O)COC(=O)c1sc2ccccc2c1Cl	none
CC1CCCCC1N(C)C1CCN(C(=O)CNC(=O)/C=C/c2cccc(Cl)c2)CC1 (centres undefined)	none (no result: KCNQ2 enhance)
FC(F)(F)c1ccc(C2[C@H]3CN(Cc4ccc(-c5ccccc5)cc4)[C@H](c4ccccc4)C34CC2(c2cccnc2)C4)cc1 (some centres undefined)	none
Oc1ccccc1CNc1cccc2cccnc12	none (no result: KCNQ2 enhance)
O=C(COc1ccccc1)N(Cc1ccco1)c1ccc(O)cc1	none (no result: KCNQ2 enhance)
COCCCNC(=O)CCN1N=C(c2ccccc2)CCC1=O	none
CCN(CC)C(=O)Cn1nc(C)c2ccccc2c1=O	none
CC(C)(C)c1ccc(OCCNCc2ccccc2)cc1	none (no result: KCNQ2 enhance)
O=C(NC1CC2CCC(C1)N2Cc1ccccc1)c1ccccc1Cl (centres undefined)	none (no result: KCNQ2 enhance)
C=C(C)CNC(=S)N1CCN(C(c2ccccc2)c2ccccc2)CC1	none (no result: KCNQ2 enhance)
CN(C)CCNc1cnn(-c2ccccc2)c(=O)c1Cl	none
OC1(c2ccc(Br)cc2)CN(c2ccccc2)C2=[N+]1CCS2 (centres undefined)	KCNQ2 block -6.02
N=C1c2ccccc2CN1NC(=O)CC12CC3CC(CC(C3)C1)C2	KCNQ2 enhance 18
O=C(c1ccc(Cl)c(Cl)c1)N1CCC(=O)N(C(COCc2ccccc2)Cc2ccccc2)CC1 (centres undefined)	KCNQ2 block -5.8
COc1ccc(NC(=O)C2CC(=O)N=C(N)S2)cc1 (centres undefined)	none (no result: KCNQ2 enhance)
CCOC(=O)c1sc2nc(CC(=O)OC)nc(NCc3ccco3)c2c1C	none
COc1ccc(-c2cc(C(=O)N3CCN(S(=O)(=O)c4ccc(C)cc4)CC3)[nH]n2)cc1	none (no result: KCNQ2 enhance)
CCc1ccccc1N1CCN(S(=O)(=O)c2cc(OC)ccc2OC)CC1	KCNQ2 block -7.1
Cc1ccc(SCCNC(=S)Nc2ccc(C)cc2C)cc1	KCNQ2 enhance 7
CN(C)S(=O)(=O)c1cccc(NC(=O)CC23CC4CC(CC(C4)C2)C3)c1	none
Cc1ccccc1CS(=O)(=O)c1nnc([C@H](CC(C)C)NC(=O)OC(C)(C)C)o1	KCNQ2 block -5.58
Cc1cc(C(=O)CSc2nc3ccc(Cl)cc3[nH]2)c(C)n1C	KCNQ2 block -6.3
